Test results reported in paper PMC4336329 (PLoS ONE, 2015).
Among all 310,000 compounds or so, about 14,000 (4.5%) showed an effect of 50% or more. Effects have a minus sign here. Many of the other results were omitted from the sample, so strong results are more common in it than they were.
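Note: peak tail current of the secondary pulse compared with the same well before compound.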

These molecules were tested against human ether-à-go-go-related gene (hERG) potassium channel (human, UniProt Q12809) (assay: primary screen, population patch clamp on CHO cells stably expressing hERG; higher = less effect of the substance).
Chain of human ether-à-go-go-related gene (hERG) potassium channel (Q12809 whole entry, looked up): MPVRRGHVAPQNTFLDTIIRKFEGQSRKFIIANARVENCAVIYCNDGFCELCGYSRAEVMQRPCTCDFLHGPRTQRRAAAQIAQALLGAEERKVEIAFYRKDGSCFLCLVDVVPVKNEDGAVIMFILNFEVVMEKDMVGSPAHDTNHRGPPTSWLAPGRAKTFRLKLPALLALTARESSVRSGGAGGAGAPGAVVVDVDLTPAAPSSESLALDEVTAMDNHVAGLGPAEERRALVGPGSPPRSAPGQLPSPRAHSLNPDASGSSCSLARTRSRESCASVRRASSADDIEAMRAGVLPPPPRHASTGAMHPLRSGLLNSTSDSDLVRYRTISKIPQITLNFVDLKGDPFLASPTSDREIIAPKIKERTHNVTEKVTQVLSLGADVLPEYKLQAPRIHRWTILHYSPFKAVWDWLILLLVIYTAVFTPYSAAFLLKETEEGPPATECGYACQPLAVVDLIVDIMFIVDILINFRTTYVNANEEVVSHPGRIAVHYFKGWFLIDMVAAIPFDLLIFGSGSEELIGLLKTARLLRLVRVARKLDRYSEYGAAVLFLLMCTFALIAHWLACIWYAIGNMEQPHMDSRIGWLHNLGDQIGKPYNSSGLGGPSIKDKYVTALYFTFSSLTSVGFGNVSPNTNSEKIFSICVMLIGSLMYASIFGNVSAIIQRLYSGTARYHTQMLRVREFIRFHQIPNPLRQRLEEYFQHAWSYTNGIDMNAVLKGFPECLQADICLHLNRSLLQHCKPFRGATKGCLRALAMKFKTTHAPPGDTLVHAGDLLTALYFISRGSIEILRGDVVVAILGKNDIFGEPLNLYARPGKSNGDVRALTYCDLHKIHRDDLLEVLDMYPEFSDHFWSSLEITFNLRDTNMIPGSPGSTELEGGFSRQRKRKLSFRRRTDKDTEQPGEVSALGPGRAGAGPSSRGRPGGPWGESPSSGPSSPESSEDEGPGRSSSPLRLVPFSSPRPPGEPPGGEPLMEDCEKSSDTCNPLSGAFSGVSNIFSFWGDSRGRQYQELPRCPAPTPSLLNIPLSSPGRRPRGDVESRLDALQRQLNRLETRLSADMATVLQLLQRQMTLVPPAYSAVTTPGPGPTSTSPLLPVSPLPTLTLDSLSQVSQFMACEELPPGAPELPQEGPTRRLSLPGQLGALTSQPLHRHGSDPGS
For `CCOc1cc(CN2CCN(Cc3ccc(C)o3)C(CCO)C2)ccc1OC` (stereo not shown), the “hERG current change (%, negative = inhibition) at 10uM” value was -3.33%. With `CCC(C(=O)NCc1ccco1)n1nc(C)c2c(C)n(-c3ccccc3)nc2c1=O` (stereo not shown) the “hERG current change (%, negative = inhibition) at 10uM” value was -8.91%. For `CCCCn1c(O)c(C=Nc2c(C)n(C)n(-c3ccccc3)c2=O)c(=O)[nH]c1=O`, the “hERG current change (%, negative = inhibition) at 10uM” value was 4.96%. With `CC(C)(C)C(=O)Nc1ccc(-c2cc3cc(Cl)ccc3o2)cc1` the “hERG current change (%, negative = inhibition) at 10uM” value was 8.12%. In the case of `Cc1cccc(C2=NOC(=O)/C2=C\c2ccccc2F)c1`, the “hERG current change (%, negative = inhibition) at 10uM” value is reported as 9.48%. In the case of `Cc1ccc(NC(=O)CSc2nnc(-c3ccccn3)n2N)cc1F`, the “hERG current change (%, negative = inhibition) at 10uM” value is reported as -48.5%. In the case of `Cc1ccc(S(=O)(=O)NCCCCCC(=O)Nc2cccc(C)c2)cc1`, the “hERG current change (%, negative = inhibition) at 10uM” value is reported as -39.2%. With `CCc1ccccc1NC(=O)CN1CCN(C(=O)CNC(=O)c2ccc(N3CCCC3=O)cc2)CC1` the “hERG current change (%, negative = inhibition) at 10uM” value was -3.9%. For `Cc1c(CCC(=O)NCCCn2ccnc2)c(=O)oc2cc3occ(C(C)(C)C)c3cc12`, the “hERG current change (%, negative = inhibition) at 10uM” value was -77.7%. For `O=C(OCc1ccccc1)N1CCOCCN(C(=O)OCc2ccccc2)CCOCC1`, the “hERG current change (%, negative = inhibition) at 10uM” value was -64%. `N#CC1(NC(=O)CSc2nnc(C3CC3)n2C2CC2)CCCCC1` was tested, and the “hERG current change (%, negative = inhibition) at 10uM” value was -8.52%. With `O=c1c(Cl)c(N2CCN(S(=O)(=O)c3ccc(F)cc3)CC2)cnn1-c1cccc(Cl)c1` the “hERG current change (%, negative = inhibition) at 10uM” value was -29.4%. In the case of `COC(=O)C1=C(c2ccc(C(C)=O)cc2)C[C@@H]2CC[C@H]1N2C(=O)NCc1ccc(C(F)(F)F)cc1`, the “hERG current change (%, negative = inhibition) at 10uM” value is reported as 30%. With `CCC(=O)Nc1ccc(N/C(N)=N/c2nc(C)cc(C)n2)cc1` the “hERG current change (%, negative = inhibition) at 10uM” value was -4.25%. For `CCOc1ccc(C(=O)NCc2cccnc2)cc1[N+](=O)[O-]`, the “hERG current change (%, negative = inhibition) at 10uM” value was -76%. `O=C(c1ccc2c(c1)OCO2)N(c1ccc(Cl)cc1)C1C=CS(=O)(=O)C1` (stereo not shown) was tested, and the “hERG current change (%, negative = inhibition) at 10uM” value was -16.8%. For `CC(OC(=O)c1nsc(Cl)c1Cl)C(=O)NCCc1ccccc1` (stereo not shown), the “hERG current change (%, negative = inhibition) at 10uM” value was -65.4%. `O=C(CN1C(=O)/C(=C/c2cccc(Br)c2)SC1=S)NCCCN1CCOCC1` was tested, and the “hERG current change (%, negative = inhibition) at 10uM” value was 5.42%. For `CCCCn1c(SCC(=O)NC2CCCC2)nc2ccccc2c1=O`, the “hERG current change (%, negative = inhibition) at 10uM” value was -4.43%. In the case of `CCN1C=C(Cc2cccs2)C2=C(C1)C(c1cccs1)C(C#N)=C(N)O2` (stereo not shown), the “hERG current change (%, negative = inhibition) at 10uM” value is reported as -16.8%. For `CN(C)c1cc(-c2ccc(Cl)cc2)oc(=O)c1Cl`, the “hERG current change (%, negative = inhibition) at 10uM” value was -6.67%. In the case of `Cc1c(/C=N/NC(=O)CNc2ccccc2)c2ccccn2c1C(=O)c1ccncc1`, the “hERG current change (%, negative = inhibition) at 10uM” value is reported as 0.0344%. For `COc1cccc(-c2c(C(=O)N/N=C/c3ccoc3)nnn2-c2nonc2N)c1`, the “hERG current change (%, negative = inhibition) at 10uM” value was -9.92%. In the case of `Cc1ccc(C(=O)c2nocc2C(=O)c2cccs2)cc1`, the “hERG current change (%, negative = inhibition) at 10uM” value is reported as -19.7%. In the case of `CC1CCN(CCc2nc3cc(NC(=O)COc4ccc([N+](=O)[O-])cc4)ccc3n2C)CC1`, the “hERG current change (%, negative = inhibition) at 10uM” value is reported as -68.4%. With `CCN1CCN(S(=O)(=O)c2ccc(Cl)c(C(=O)N(C)CCOc3ccc(Cl)cc3)c2)CC1` the “hERG current change (%, negative = inhibition) at 10uM” value was -52.8%. With `O=C(NC1CCN(Cc2ccccc2)CC1)c1c(Cl)cccc1Cl` the “hERG current change (%, negative = inhibition) at 10uM” value was -10.7%. For `CC(C)CCNC(=O)C(c1ccncc1)N(Cc1cccs1)C(=O)Cn1nnc(-c2ccc(F)cc2)n1` (stereo not shown), the “hERG current change (%, negative = inhibition) at 10uM” value was -8.51%. `CCN(CC(=O)Nc1ccc(Cl)c(C(F)(F)F)c1)CC(=O)NC1CCS(=O)(=O)C1` (stereo not shown) was tested, and the “hERG current change (%, negative = inhibition) at 10uM” value was -13.2%. With `N#Cc1ccccc1OCC(=O)Nc1c(C(=O)C2CC2)oc2ccccc12` the “hERG current change (%, negative = inhibition) at 10uM” value was 2.52%. In the case of `Cc1ccc(N2CC(C(=O)Nc3ccc(S(=O)(=O)N4CCCC4)cc3)CC2=O)cc1` (stereo not shown), the “hERG current change (%, negative = inhibition) at 10uM” value is reported as -8.07%. For `O=C1C=C(NCc2ccco2)CCC1`, the “hERG current change (%, negative = inhibition) at 10uM” value was 16.7%. `COc1ccc(C(=O)N2CCN(c3cccc(Cl)c3)CC2)cc1S(=O)(=O)NC1CC1` was tested, and the “hERG current change (%, negative = inhibition) at 10uM” value was -63.5%. In the case of `CCCN(CCC)CCCNC(=O)c1cc2cc3ccc(OC)cc3nc2o1`, the “hERG current change (%, negative = inhibition) at 10uM” value is reported as -52.8%. `COc1ccc(C2C(C(=O)N3CCCC3)c3cc(OC)c(OC)cc3C(=O)N2C)cc1OC` (stereo not shown) was tested, and the “hERG current change (%, negative = inhibition) at 10uM” value was 0.414%. In the case of `CC(OC(=O)c1ccc(Br)c(S(=O)(=O)N2CCOCC2)c1)C(=O)NC1CCCCC1C` (stereo not shown), the “hERG current change (%, negative = inhibition) at 10uM” value is reported as -49.9%. `O=C(NC(=S)Nc1ccc2[nH]c(=O)[nH]c2c1)c1ccccc1[N+](=O)[O-]` was tested, and the “hERG current change (%, negative = inhibition) at 10uM” value was -8.83%. `O=C(COCc1cc(-c2ccc3c(c2)OCO3)on1)N1CCCCC1` was tested, and the “hERG current change (%, negative = inhibition) at 10uM” value was 4.66%. For `O=C(NCCN1CCOCC1)c1cc2sccc2n1Cc1ccc(Cl)cc1`, the “hERG current change (%, negative = inhibition) at 10uM” value was -59.9%. For `c1ccc2c(N3CCCC3)nc(-c3ccncc3)nc2c1`, the “hERG current change (%, negative = inhibition) at 10uM” value was -56.9%. For `COc1ccc(CN2CCN(C(C)C)C(CCO)C2)cc1Cn1cccn1` (stereo not shown), the “hERG current change (%, negative = inhibition) at 10uM” value was 8.43%. `CC1CC(C)CN(S(=O)(=O)c2ccc3c(c2)CC(C)N3C(=O)C2CCC2)C1` (stereo not shown) was tested, and the “hERG current change (%, negative = inhibition) at 10uM” value was 4.7%. In the case of `NC(=S)N/N=C1\CC(c2ccc3c(c2)OCCO3)Oc2ccc(F)cc21` (stereo not shown), the “hERG current change (%, negative = inhibition) at 10uM” value is reported as 12.9%. `O=C(NC1CC2CCCC(C1)N2Cc1ccccc1)c1ccc([N+](=O)[O-])cc1` (stereo not shown) was tested, and the “hERG current change (%, negative = inhibition) at 10uM” value was -81%. In the case of `C/C(=N\NC(=O)c1cccc(N/N=C(\C)c2ccc([N+](=O)[O-])cc2)c1)c1ccc([N+](=O)[O-])cc1`, the “hERG current change (%, negative = inhibition) at 10uM” value is reported as 1.39%. In the case of `N=c1c(C(=O)NC2CCCC2)cc2c(=O)n3ccccc3nc2n1Cc1ccccc1`, the “hERG current change (%, negative = inhibition) at 10uM” value is reported as -78.6%.
